Assay results published in PubChem BioAssay (Tox21).
Active and inactive are the calls of the source. Where a call stands in place of a potency, no number is given. Calls come from the whole dose curve; as a rule, active = well fitted activation curve with a large enough effect in the signal ratio in the repeat runs (not every such curve was filed as active); inconclusive = weak or mixed curves, or effect the other way; inactive = no such curve, though single readings can be large or run the other way; the % refers to the signal ratio.
Potency is the fitted concentration of half-maximal effect.

These compounds were tested against Glucocorticoid receptor (Homo sapiens) (UniProt P04150) (assay: qHTS assay to identify small molecule agonists of the glucocorticoid receptor (GR) signaling pathway (AID 720691)). Conditions: GR-bla HeLa, beta-lactamase reporter ratio, 18 h; activation: at 62.4 µM (top of the series).
Chain of Glucocorticoid receptor (Homo sapiens) (P04150 whole entry, looked up): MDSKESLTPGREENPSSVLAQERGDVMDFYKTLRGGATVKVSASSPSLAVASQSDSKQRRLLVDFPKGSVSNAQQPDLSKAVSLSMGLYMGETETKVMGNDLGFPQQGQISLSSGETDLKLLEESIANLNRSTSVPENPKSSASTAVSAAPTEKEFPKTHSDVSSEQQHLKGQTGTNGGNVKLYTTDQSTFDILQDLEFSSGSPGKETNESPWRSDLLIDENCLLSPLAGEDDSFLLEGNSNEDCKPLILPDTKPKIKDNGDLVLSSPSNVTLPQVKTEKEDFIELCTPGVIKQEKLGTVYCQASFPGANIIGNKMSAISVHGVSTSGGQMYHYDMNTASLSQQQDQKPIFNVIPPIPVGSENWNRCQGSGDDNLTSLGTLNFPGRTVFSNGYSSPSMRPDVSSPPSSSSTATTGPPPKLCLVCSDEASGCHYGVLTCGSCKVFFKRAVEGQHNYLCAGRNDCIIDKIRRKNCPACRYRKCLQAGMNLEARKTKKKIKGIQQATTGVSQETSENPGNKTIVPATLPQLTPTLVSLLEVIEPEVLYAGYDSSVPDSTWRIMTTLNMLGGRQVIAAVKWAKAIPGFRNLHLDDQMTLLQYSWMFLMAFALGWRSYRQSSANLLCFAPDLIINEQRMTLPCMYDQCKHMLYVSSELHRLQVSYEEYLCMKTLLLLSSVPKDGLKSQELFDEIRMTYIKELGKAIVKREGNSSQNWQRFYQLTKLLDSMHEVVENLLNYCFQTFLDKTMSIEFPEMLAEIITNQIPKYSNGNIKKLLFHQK
In short: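 Steps: seed GR-bla HeLa cells, incubate 4 h at 37 C/5% CO2; pin-transfer DMSO-dissolved compounds; incubate 18 h at 37 C; add LiveBLAzer B/G FRET substrate; after 2 h at room temperature, measure fluorescence.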
With `C[C@H](Cc1ccc(O)c(O)c1)[C@@H](C)Cc1ccc(O)c(O)c1` the Potency was “inactive”. With `CCCOC(=O)c1ccc(O)cc1` the Potency was “inactive”. For `N[C@@H](Cc1ccc(O)c(O)c1)C(=O)O`, the Potency was “inactive”. `O=P(O)(O)CP(=O)(O)O` was tested, and the Potency was “inactive”. For `CC(=O)OCC(=O)[C@@]1(O)CC[C@H]2[C@@H]3C[C@H](C)C4=CC(=O)C=C[C@]4(C)[C@H]3[C@@H](O)C[C@@]21C`, the Potency was 0.134 µM [inconclusive] (active). For `CCCOC(=O)c1ccccc1O`, the Potency was “inactive”. With `CCCCCCCC[N+](C)(C)CCCCCCCC` the Potency was “inactive”. `CC(CNC(=O)c1cccnc1)NC(=O)c1cccnc1` (stereo not drawn) was tested, and the Potency was “inactive”.
